Data: the supplement of paper PMC8007513
Counter-ions that a name gives are not always drawn. ± gives the standard error. The whole screen tested about 1,300 compounds, of which about 130 (10%) showed an effect of 50% or more. Only a selection was taken, and strong results are over-represented in it overall.

Test system: Trichoderma virens ATCC 9645
Test: growth yield (OD600) with compound + IPBC relative to untreated control; higher = less growth inhibition
Settings: compound concentration: 100 uM, IPBC concentration: 200 ng/ml
Summary of the method: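 Trichoderma virens ATCC 9645 spores, from potato dextrose agar plates grown for 7 days, were brought to 15,000 spores ml^−1 in potato dextrose broth and dispensed as 100 μl aliquots into 96-well plates. Each aliquot received library compounds at 100 μM final, with or without a biocide at 200 ng ml^−1, before growth at 30 °C and OD600 readings on a BioTek EL800 at 40 h and 72 h. Growth is expressed relative to the control containing neither agent and represents means of duplicate screens.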

Q: With CCOC(=O)N1CCC(=C2c3ccc(Cl)cc3CCc3cccnc32)CC1 [Loratadine] + CCCCNC(=O)OCC#CI [3-iodo-2-propynyl butylcarbamate (IPBC)] as the compound, how does the growth yield (40 h) read?
A: 17.3 ± 4%

Q: What about the growth yield (72 h) of the same compound?
A: 58.7 ± 2.5%

Q: Which growth yield (40 h) does the source give for C1CCC(C(CC2CCCCN2)C2CCCCC2)CC1 (centres undefined) [Perhexiline maleate] + CCCCNC(=O)OCC#CI [3-iodo-2-propynyl butylcarbamate (IPBC)] here?
A: 40.981 ± 7.1e-15%

Q: And the growth yield (72 h)?
A: 85.27 ± 0.32%

Q: What does the source list for CC(C)OC(=O)C(C)(C)Oc1ccc(C(=O)c2ccc(Cl)cc2)cc1 [Fenofibrate] + CCCCNC(=O)OCC#CI [3-iodo-2-propynyl butylcarbamate (IPBC)]?
A: growth yield (40 h): 65.4 ± 1.3%; growth yield (72 h): 76.3 ± 1.9%

Q: Which results are given for CC1CS(=O)(=O)CCN1/N=C/c1ccc([N+](=O)[O-])o1 (centres undefined) [Nifurtimox] + CCCCNC(=O)OCC#CI [3-iodo-2-propynyl butylcarbamate (IPBC)]?
A: growth yield (40 h): 91.5 ± 12%; growth yield (72 h): 91.9 ± 6.9%

Q: What does the source list for Cc1cc(NS(=O)(=O)c2ccc(N)cc2)no1 [Sulfamethoxazole] + CCCCNC(=O)OCC#CI [3-iodo-2-propynyl butylcarbamate (IPBC)]?
A: growth yield (40 h): 45.6 ± 1.1%; growth yield (72 h): 80 ± 1.6%

Q: Which results are given for CN1C(C(=O)Nc2ccccn2)=C(O)c2sccc2S1(=O)=O [Tenoxicam] + CCCCNC(=O)OCC#CI [3-iodo-2-propynyl butylcarbamate (IPBC)]?
A: growth yield (40 h): 83.1 ± 2.1%; growth yield (72 h): 94.08 ± 0.1%

Q: CCCCC[C@H](O)/C=C/[C@@H]1[C@@H](C/C=C\CCCC(=O)O)[C@@H](O)C[C@H]1O [Dinoprost trometamol] + CCCCNC(=O)OCC#CI [3-iodo-2-propynyl butylcarbamate (IPBC)] was tested. Which growth yield (40 h) did it give?
A: 83.1 ± 1.1%

Q: And the growth yield (72 h)?
A: 94.08 ± 0.52%

Q: Which results are given for Nc1nc(=O)[nH]cc1F [Flucytosine] + CCCCNC(=O)OCC#CI [3-iodo-2-propynyl butylcarbamate (IPBC)]?
A: growth yield (40 h): 88.5 ± 2.1%; growth yield (72 h): 90.4 ± 0.63%

Q: With O=c1[nH]cc(F)c(=O)[nH]1 [5-fluorouracil] + CCCCNC(=O)OCC#CI [3-iodo-2-propynyl butylcarbamate (IPBC)] as the compound, how does the growth yield (40 h) read?
A: 36.9%

Q: What about the growth yield (72 h) of the same compound?
A: 58.1 ± 1.3%

Q: What does the source list for CCN(CC)C(C)C(=O)c1ccccc1 (centres undefined) [Amfepramone hydrochloride] + CCCCNC(=O)OCC#CI [3-iodo-2-propynyl butylcarbamate (IPBC)]?
A: growth yield (40 h): 102 ± 15%; growth yield (72 h): 102 ± 9.3%

Q: Which results are given for CCCCC1(COC(=O)CCC(=O)O)C(=O)N(c2ccccc2)N(c2ccccc2)C1=O [Suxibuzone] + CCCCNC(=O)OCC#CI [3-iodo-2-propynyl butylcarbamate (IPBC)]?
A: growth yield (40 h): 89.4 ± 2.7%; growth yield (72 h): 92.71 ± 0.84%

Q: What does the source list for CC(=O)[C@@]1(O)CC[C@H]2[C@@H]3C[C@H](C)C4=CC(=O)C=C[C@]4(C)[C@@]3(F)[C@@H](O)C[C@@]21C [Fluorometholone] + CCCCNC(=O)OCC#CI [3-iodo-2-propynyl butylcarbamate (IPBC)]?
A: growth yield (40 h): 91.3 ± 9.1%; growth yield (72 h): 88.7 ± 5%

Q: Which results are given for NC(=O)NC1NC(=O)NC1=O (centres undefined) [Allantoin] + CCCCNC(=O)OCC#CI [3-iodo-2-propynyl butylcarbamate (IPBC)]?
A: growth yield (40 h): 83.71 ± 0.48%; growth yield (72 h): 89.2 ± 2.2%

Q: With C[C@]12CC[C@H](O)C[C@H]1CC[C@@H]1[C@@H]2CC[C@]2(C)[C@@H](C3=CC(=O)OC3)CC[C@]12O [Digitoxigenin] + CCCCNC(=O)OCC#CI [3-iodo-2-propynyl butylcarbamate (IPBC)] as the compound, how does the growth yield (40 h) read?
A: 79.58 ± 0.48%

Q: And the growth yield (72 h)?
A: 87.36 ± 0.52%

Q: Which growth yield (40 h) does the source give for C[C@H](CS)C(=O)N1CCC[C@H]1C(=O)O [Captopril] + CCCCNC(=O)OCC#CI [3-iodo-2-propynyl butylcarbamate (IPBC)] here?
A: 90.1 ± 1.1%

Q: And the growth yield (72 h)?
A: 90.1 ± 1.1%

Q: Which growth yield (40 h) does the source give for CCOc1ccc2nc(S(N)(=O)=O)sc2c1 [Ethoxzolamide] + CCCCNC(=O)OCC#CI [3-iodo-2-propynyl butylcarbamate (IPBC)] here?
A: 90.2%

Q: And the growth yield (72 h)?
A: 92.2 ± 3.9%

Q: What does the source list for Nc1nc(=O)n([C@@H]2CS[C@H](CO)O2)cc1F [(-)-Emtricitabine] + CCCCNC(=O)OCC#CI [3-iodo-2-propynyl butylcarbamate (IPBC)]?
A: growth yield (40 h): 81.33 ± 0.64%; growth yield (72 h): 87.5 ± 1.1%

Q: How did the growth yield (40 h) turn out when Cc1noc(NS(=O)(=O)c2ccc(N)cc2)c1C [Sulfisoxazole] + CCCCNC(=O)OCC#CI [3-iodo-2-propynyl butylcarbamate (IPBC)] was run?
A: 77.7 ± 2.7%

Q: And the growth yield (72 h)?
A: 91.1 ± 1.4%

Q: How did the growth yield (40 h) turn out when CC(=O)NS(=O)(=O)c1ccc(N)cc1 [Sulfacetamide sodic hydrate] + CCCCNC(=O)OCC#CI [3-iodo-2-propynyl butylcarbamate (IPBC)] was run?
A: 91.5 ± 1.3%

Q: And the growth yield (72 h)?
A: 93.7 ± 0.94%

Q: Which results are given for CN1CCC(=C2c3ccccc3CCc3cccnc32)CC1 [Azatadine maleate] + CCCCNC(=O)OCC#CI [3-iodo-2-propynyl butylcarbamate (IPBC)]?
A: growth yield (40 h): 99.6 ± 2.4%; growth yield (72 h): 97.43 ± 0.94%

Q: How did the growth yield (40 h) turn out when Clc1ccc2c(c1)CCc1cccnc1C2=C1CCNCC1 [Desloratadine] + CCCCNC(=O)OCC#CI [3-iodo-2-propynyl butylcarbamate (IPBC)] was run?
A: 56.2 ± 0.64%

Q: What about the growth yield (72 h) of the same compound?
A: 89.7 ± 1.4%

Q: How did the growth yield (40 h) turn out when CC(C(=O)O)c1ccc(N2Cc3ccccc3C2=O)cc1 (centres undefined) [Indoprofen] + CCCCNC(=O)OCC#CI [3-iodo-2-propynyl butylcarbamate (IPBC)] was run?
A: 88.8 ± 11%

Q: What about the growth yield (72 h) of the same compound?
A: 91.2 ± 7.3%

Q: For Cc1cc(C)nc(NS(=O)(=O)c2ccc(N)cc2)n1 [Sulfamethazine sodium salt] + CCCCNC(=O)OCC#CI [3-iodo-2-propynyl butylcarbamate (IPBC)], which growth yield (40 h) is on record?
A: 100 ± 14%

Q: What about the growth yield (72 h) of the same compound?
A: 98.5 ± 9.1%

Q: How did the growth yield (40 h) turn out when Cc1cccc(C)c1NC(=O)C1CCCCN1C (centres undefined) [Mepivacaine hydrochloride] + CCCCNC(=O)OCC#CI [3-iodo-2-propynyl butylcarbamate (IPBC)] was run?
A: 91.3 ± 3.3%

Q: And the growth yield (72 h)?
A: 96.3 ± 4%

Q: What does the source list for Nc1nc2ccc(OC(F)(F)F)cc2s1 [Riluzole hydrochloride] + CCCCNC(=O)OCC#CI [3-iodo-2-propynyl butylcarbamate (IPBC)]?
A: growth yield (40 h): 27.3 ± 2.2%; growth yield (72 h): 49.3 ± 1.9%

Q: With Cc1ccc(C(=O)c2ccc(CC(=O)O)n2C)cc1 [Tolmetin sodium salt dihydrate] + CCCCNC(=O)OCC#CI [3-iodo-2-propynyl butylcarbamate (IPBC)] as the compound, how does the growth yield (40 h) read?
A: 77.8 ± 4.8%

Q: And the growth yield (72 h)?
A: 83.9 ± 2.3%

Q: Which results are given for O=C1C(CC[S+]([O-])c2ccccc2)C(=O)N(c2ccccc2)N1c1ccccc1 (centres undefined) [Sulfinpyrazone] + CCCCNC(=O)OCC#CI [3-iodo-2-propynyl butylcarbamate (IPBC)]?
A: growth yield (40 h): 106 ± 9.2%; growth yield (72 h): 105 ± 2.4%
